FBW7 activator: activators of human E3 ligase FBW7; AlphaScreen FBW7–phospho-cyclin E peptide binding, activator screen; 650,000 compounds, 0.13% hits; normalized activity (activation), % at 26.1 µM; AID 1259310; Q969H0; in the data active means normalized activity above about 1.9%;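 further: purified mutant Fbw7 with reduced substrate affinity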
MITF inh: human MITF inhibition, primary screen | AlphaScreen MITF homodimerization, bead proximity signal | inhibition, % at 2.6 µM | O75030 | 650,000 compounds, 0.91% hits; in the data active means inhibition above about 50%
TEAD-YAP inh: TEAD-YAP interaction inhibition; AID 1259422; HEK-TIYL cells, TEAD-Gal4/YAP UAS-luciferase luminescence; 640,000 compounds, 1.4% hits; inhibition, % at 9.12 µM; in the data active means inhibition above about 32%
GPR151 activ: activates the human receptor GPR151; activation, % at 11.2 µM; AID 1508602; PathHunter beta-arrestin GPR151 cells, luminescence; 650,000 compounds, 1% hits; Q8TDV0; in the data active means activation above about 4.9%
Target sequence (Q8TDV0 whole entry, looked up): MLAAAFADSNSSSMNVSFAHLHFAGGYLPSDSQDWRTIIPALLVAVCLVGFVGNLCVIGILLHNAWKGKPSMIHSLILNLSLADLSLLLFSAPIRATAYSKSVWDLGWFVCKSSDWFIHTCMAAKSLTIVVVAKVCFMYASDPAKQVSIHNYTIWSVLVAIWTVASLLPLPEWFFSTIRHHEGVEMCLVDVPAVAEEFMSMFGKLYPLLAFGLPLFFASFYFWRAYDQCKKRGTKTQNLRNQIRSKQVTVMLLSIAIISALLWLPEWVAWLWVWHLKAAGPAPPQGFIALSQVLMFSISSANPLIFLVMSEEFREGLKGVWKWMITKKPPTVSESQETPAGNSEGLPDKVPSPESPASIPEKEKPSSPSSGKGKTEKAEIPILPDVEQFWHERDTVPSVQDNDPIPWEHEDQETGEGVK
GPR151 conf act: human GPR151 activation, confirmation screen | shares compounds with GPR151 activ | 6,700 tested, under 10 active | AID 1508609 | GPR151 PathHunter beta-arrestin cells, luminescence, 90 min; % of EA-reagent control over plate median | activation, % at 11.2 µM;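 active means mean percent activation across replicates above the confirmation screen cutoff of 4.91%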
GPR119 counter: activates human GPR119 in a GPR151 counter-screen | GPR119 PathHunter beta-arrestin cells, luminescence, 90 min; 0 = compound-well median, 100 = enzyme-acceptor control | 6,700 compounds, 0.3% hits | activation, % at 11.2 µM | shares compounds with GPR151 activ | AID 1508611;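 active means mean percent activation in the counterscreen above 29.09%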;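 further: counterscreen on off-target GPR119 to flag nonselective hits from the GPR151 activator screen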
Each line names hits and unclear results; the compound was inactive in the other large screens (follow-up assays come after a bar, where shown). Shown are actives, neighbours in structure and some others; about 3.5% of the full set was active somewhere.

O=C(CCn1cnc2ccccc2c1=O)Nc1ccc(F)c(C(F)(F)F)c1	none
CCOc1ccc2nc(N3CC(C(=O)OCc4ccccc4F)CC3=O)sc2c1 (configuration not stated)	none
CC1CCCC(C)N1c1nnc(NC(=O)c2csc3c2CCCC3)s1 (configuration not stated)	GPR151 activ 5.8 | GPR151 conf act inactive | GPR119 counter inactive
CCC(Sc1nc2ccccc2c(=O)n1CCc1ccc(OC)c(OC)c1)C(=O)N(CC)CC (configuration not stated)	GPR151 activ 6.0 | GPR151 conf act inactive | GPR119 counter inactive
COc1cccc(C(=O)Nc2cc(=O)n(C)c(=O)n2C)c1	GPR151 activ 10 | GPR151 conf act inactive | GPR119 counter inactive
COc1ccc(OC)c(S(=O)(=O)Oc2c(C)cccc2C)c1	none
CCOC(=O)N1CCN(c2c(NCCN3CCCC3)c(=O)c2=O)CC1	GPR151 activ 5.5 | GPR151 conf act inactive | GPR119 counter inactive
CCc1ccc(C2=CC(c3ccc(Cl)cc3)n3nnnc3N2)cc1 (configuration not stated)	none
Cc1ccc(NC(=O)c2cc(S(=O)(=O)N3CCCCC3)ccc2F)cc1Cl	none
CCOC(=O)C1CCCN(Cc2ccc(OC)c(C)c2C)C1 (configuration not stated)	none
CCOC(=O)CSc1nnc(CSc2ncccn2)n1-c1ccccc1	GPR151 activ 10.8 | GPR151 conf act inactive | GPR119 counter inactive
CC(C)(C)Nc1nc(NCc2ccccc2)nc(N/N=C/c2ccc3c(c2)OCO3)n1	none
COc1ccc(C(=O)NC(=S)N2CCSCC2)cc1	none
COc1c2occc2c(OC)c2c(=O)cc(C(F)(F)C(F)(F)F)oc12	GPR151 activ 5.3 | GPR151 conf act inactive | GPR119 counter inactive
COc1ccc(OC)c(C(=O)c2oc3ccc(Cl)cc3c2N)c1	TEAD-YAP inh 50, GPR151 activ 6.3 | GPR151 conf act inactive | GPR119 counter inactive
COc1ccc(CCn2c(=S)[nH]c3ccsc3c2=O)cc1OC	GPR151 activ 5.4 | GPR151 conf act inactive | GPR119 counter inactive
COc1ccc(C(=O)N2CCN(c3cccc(C)c3C)CC2)cc1	none
CC1CCN(C(=O)C2CCCCC2C(=O)O)CC1 (configuration not stated)	none
c1ccc2oc(NC3=NCN(C4CCCCC4)CN3)nc2c1	GPR151 activ 9.9 | GPR151 conf act inactive | GPR119 counter inactive
CC(=O)c1ccc(S(=O)(=O)NCCc2cn3ccc(C)cc3n2)cc1	GPR151 activ 5.0 | GPR151 conf act inactive | GPR119 counter inactive
COc1cc2ncn3c(=O)n(CC(N)=O)nc3c2cc1OC	none
CCC(C(=O)O)n1c(O)c(/C=C2\C=Nc3ccccc32)sc1=S (configuration not stated)	GPR151 activ 9.1 | GPR151 conf act inactive | GPR119 counter inactive
CC(C)Cn1c(CN2CCN(c3ccc(F)cc3)CC2)nc2c1c(=O)n(C)c(=O)n2C	GPR151 activ 10 | GPR151 conf act inactive | GPR119 counter inactive
COc1ccc(CN(C(=O)c2ccccc2F)C2CCS(=O)(=O)C2)cc1OC (configuration not stated)	none
CCN(CC(N)=O)S(=O)(=O)c1cc(Cl)ccc1Cl	GPR151 activ 5.0 | GPR151 conf act inactive | GPR119 counter inactive
CCC1=NN2C(=N)/C(=C/c3cccc(OCCOc4ccccc4C)c3)C(=O)N=C2S1	none
COc1cccc(/C=N\NC(=O)c2cnccn2)c1O	GPR151 activ 5.3 | GPR151 conf act inactive | GPR119 counter inactive
Cc1nc(C)n(-c2ccc(Nc3ncc(F)c(-c4cc(C#N)cc(N5CCOCC5)c4)n3)cc2)n1	none
CN(C)N1C(N)=C(C#N)C(c2ccc3ccccc3c2)C2=C1CCCC2=O (configuration not stated)	GPR151 activ 5.9 | GPR151 conf act inactive | GPR119 counter inactive
CCOc1cc(/C=C2\C(=O)NC(=O)N(c3cc(C)ccc3C)C2=O)ccc1O	GPR151 activ 8.9 | GPR151 conf act inactive | GPR119 counter inactive
CC(=O)Nc1ccc(Nc2c(-c3ccc4c(c3)OCC(=O)N4)c(=O)c2=O)cc1	GPR151 activ 8.7 | GPR151 conf act inactive | GPR119 counter inactive
O=C(NNC(=O)c1ccccc1I)c1cccs1	GPR151 activ 5.8 | GPR151 conf act inactive | GPR119 counter inactive
O=C1c2ccccc2NC(c2ccc3c(c2)OCO3)N1Cc1ccccc1 (configuration not stated)	none
Cn1c(SCc2ccc(F)c3ccccc23)nc2ccccc2c1=O	none
COc1ccc(C(C)=O)cc1CSc1nc2ccccc2c(=O)n1CCc1ccc(OC)c(OC)c1	GPR151 activ 6.9 | GPR151 conf act inactive | GPR119 counter inactive
COc1cccc(N2CC(NC(=O)N3CCN(c4ccc([N+](=O)[O-])cc4)CC3)CC2=O)c1 (configuration not stated)	GPR151 activ 12 | GPR151 conf act inactive | GPR119 counter inactive
Cn1c(SCc2cc(=O)oc3cc(O)c(O)cc23)nc2ccccc21	none
COc1ccc(C2=NN(C(=O)c3ccccc3)C(c3cccc([N+](=O)[O-])c3)C2)cc1 (configuration not stated)	none
CC(Oc1cccc(Cl)c1)C(=O)Nc1nccs1 (configuration not stated)	GPR151 activ 6.0 | GPR151 conf act inactive | GPR119 counter inactive
CCc1ccccc1-n1c(SCC(=O)NC)nnc1-c1cccnc1	GPR151 activ 7.6 | GPR151 conf act inactive | GPR119 counter inactive
CCOc1c(Cl)cc(C(=O)O)cc1OC	GPR151 activ 6.4 | GPR151 conf act inactive | GPR119 counter inactive
Nc1nc(-c2ccc(Cl)cc2)nn1C(=O)CCc1ccccc1	none
CC(C)CCNC(=O)NC(=O)COC(=O)c1cc2ccccc2oc1=O	GPR151 activ 12 | GPR151 conf act inactive | GPR119 counter inactive
Cc1ccc(Cn2c(SCC(=O)C(C)(C)C)nc3ccsc3c2=O)cc1	GPR151 activ 5.0 | GPR151 conf act inactive | GPR119 counter inactive
CN(C)S(=O)(=O)c1ccc(C(=O)/C=C/c2ccccc2Cl)cc1	none
COc1ccc(/C=C2\NC(=S)NC2=O)cc1C	none
COc1cc(/C=C2\N=C(c3cc(OC)c(OC)c(OC)c3)OC2=O)cc(Br)c1OC(C)=O	GPR151 activ 5.5 | GPR151 conf act inactive | GPR119 counter inactive

High-throughput results as filed in PubChem BioAssay.
